Screen size: about 39,000 compounds; about 1,500 (3.8%) were called active. Only a selection was taken, and actives are over-represented in it overall.

The subject of this assay is HSkMC (human skeletal muscle cells). Description: cytotoxicity call (relative viability < 0.9). The following applies: 10 µM.
On to `O=C1CSC(=S)N1`, for which the cytotoxicity call was “inactive”.

As for `Cc1onc(NS(=O)(=O)c2ccccc2-c2ccc(-c3ncco3)cc2CN(C)C(=O)CC(C)(C)C)c1C`, the cytotoxicity call is “inactive”.

For `Cc1noc(C)c1S(=O)(=O)Nc1ccc2c(c1)C(=O)N([C@H](C)CO)C[C@@H](C)[C@H](CN(C)S(=O)(=O)c1cccs1)O2`, the cytotoxicity call was “inactive”.

For `COc1ccc(NC(=O)N(C)C[C@H]2Oc3c(NC(=O)C4CC4)cccc3C(=O)N([C@@H](C)CO)C[C@@H]2C)cc1`, the cytotoxicity call was “inactive”.

In the case of `C[C@@H]1CCCCO[C@H](CN(C)Cc2ccccc2)[C@@H](C)CN([C@@H](C)CO)C(=O)c2cc(NC(=O)Nc3cccc4ccccc34)ccc2O1`, the cytotoxicity call is “active”.

Regarding `COc1ccc(NC(=O)Nc2ccc3c(c2)CC(=O)N([C@H](C)CO)C[C@@H](C)[C@H](CN(C)C(=O)Nc2cccc4ccccc24)O3)cc1`, the cytotoxicity call was “inactive”.

As to `CCc1nc2ccc(C(=O)NC3CCN(Cc4ccccc4)CC3)cn2c1N(C)Cc1cc2ccccc2s1`, the cytotoxicity call was “active”.

As to `COCC(=O)N(C)C[C@H]1Oc2cc(C#Cc3cccnc3)ccc2S(=O)(=O)N([C@H](C)CO)C[C@@H]1C`, the cytotoxicity call is “inactive”.

For the compound `O=C(CCCCCNC(=O)OCCCOc1ccc(C2=N[C@]3(Cc4ccccc4)C(=O)N(Cc4ccccc4)Cc4ccccc4[C@@H]3O2)cc1)NO`, the cytotoxicity call was “inactive”.

With `COc1cc(N2CCC(O)CC2)ccc1Nc1cc(Nc2ccccc2S(=O)(=O)C(C)C)c2cc[nH]c2n1`, the cytotoxicity call was “inactive”.

For the compound `CN1C(=O)NC2(CCNCC2)C1=O`, the cytotoxicity call was “inactive”.

As to `C[C@@H]1CN([C@H](C)CO)C(=O)c2cccc(NS(=O)(=O)c3ccccc3)c2O[C@@H]1CN(C)CC1CC1`, the cytotoxicity call was “inactive”.

As to `C[C@@H]1CCCCO[C@H](CN(C)Cc2ccc(C(F)(F)F)cc2)[C@H](C)CN([C@H](C)CO)C(=O)c2cc(NC(=O)Nc3ccc(C(F)(F)F)cc3)ccc2O1`, the cytotoxicity call was “active”.

In the case of `Cc1noc(C)c1S(=O)(=O)Nc1ccc2c(c1)C(=O)N([C@@H](C)CO)C[C@H](C)[C@@H](CN(C)C(=O)Nc1ccc(C(F)(F)F)cc1)OCCCC[C@@H](C)O2`, the cytotoxicity call is “inactive”.

Take `COc1ccc(NC(=O)Nc2ccc3c(c2)C(=O)N([C@H](C)CO)C[C@H](C)[C@@H](CN(C)Cc2ccc(Cl)c(Cl)c2)OCCCC[C@@H](C)O3)cc1`: the cytotoxicity call was “inactive”.

For `CN1C(=O)c2cc(NC(=O)c3ccc(C(F)(F)F)cc3)ccc2OC[C@@H]2O[C@H](CC(=O)NC3Cc4ccccc4C3)CC[C@@H]21`, the cytotoxicity call was “inactive”.

On to `COc1ccc(NC(=O)Nc2ccc3c(c2)C(=O)N([C@@H](C)CO)C[C@@H](C)[C@H](CN(C)C(=O)Nc2cccc4ccccc24)O3)cc1`, for which the cytotoxicity call was “inactive”.

On to `COc1ccc(C#Cc2ccc([C@@H]3[C@@H](CO)N4CCCCN(S(=O)(=O)c5cn(C)cn5)C[C@@H]34)cc2)cc1`, for which the cytotoxicity call is “active”.

`O=C(NCCN1CCCC1)[C@H]1[C@H](CO)[C@H]2Cn3c(cccc3=O)[C@H]2N1C(=O)c1ccccc1`: the cytotoxicity call is “inactive”.

With `Cc1ccc(O)c(C(C)(C)C)c1`, the cytotoxicity call was “inactive”.

As for `O=C(O)C1C(=CCO)OC2CC(=O)N21.[LiH]` (stereo not given), the cytotoxicity call is “inactive”.

As for `CC1(C)C(=O)C=CC2(C)C1C=CC1(C)C2CCC2(C)C(c3ccoc3)OC(=O)C3OC312` (stereo not given), the cytotoxicity call was “active”.

Consider `C[C@@H]1CN([C@H](C)CO)C(=O)c2cc(NC(=O)c3ccncc3)ccc2O[C@@H](C)CCCCO[C@@H]1CN(C)S(=O)(=O)c1ccc(Cl)cc1`, for which the cytotoxicity call is “inactive”.

With `COc1cccc(NC(=O)N(C)C[C@@H]2Oc3cc(C#Cc4ccncc4)ccc3S(=O)(=O)N([C@H](C)CO)C[C@@H]2C)c1`, the cytotoxicity call was “inactive”.

As for `C[C@@H]1CN([C@H](C)CO)C(=O)Cc2cc(NC(=O)c3ccncc3)ccc2O[C@@H]1CN(C)Cc1ccc(-c2ccccc2)cc1`, the cytotoxicity call is “active”.

Turning to `CN1C(=O)c2cc(NC(=O)c3ccc(F)c(F)c3)ccc2OC[C@@H]2O[C@H](CC(=O)N3CCOCC3)CC[C@@H]21`, the cytotoxicity call is “inactive”.

In the case of `C[C@@H]1CC[C@@]2(OC1)O[C@H]1C[C@H]3[C@H]4C[C@@H](O)[C@H]5C[C@@H](O[C@@H]6O[C@H](CO)[C@H](O[C@@H]7O[C@H](CO)[C@@H](O)[C@H](O[C@@H]8OC[C@@H](O)[C@H](O)[C@H]8O)[C@H]7O[C@@H]7O[C@H](CO)[C@@H](O)[C@H](O)[C@H]7O)[C@H](O)[C@H]6O)CC[C@]5(C)[C@@H]4CC[C@]3(C)[C@H]1[C@@H]2C`, the cytotoxicity call is “active”.

As for `C=CCNC1=C2C[C@H](C)C[C@H](OC)[C@@H](O)[C@H](C)/C=C(\C)[C@H](OC(N)=O)[C@H](OC)/C=C/C=C(\C)C(=O)NC(=CC1=O)C2=O`, the cytotoxicity call was “active”.

For `COc1ccc(NC(=O)Nc2ccc3c(c2)C(=O)N([C@H](C)CO)C[C@@H](C)[C@H](CN(C)Cc2ccc(C(F)(F)F)cc2)OCCCC[C@@H](C)O3)cc1`, the cytotoxicity call was “inactive”.

Turning to `CC1(C)OC2CC3C4CCC5=CC(=O)C=CC5(C)C4C(O)CC3(C)C2(C(=O)CO)O1` (stereo not given), the cytotoxicity call is “inactive”.

As for `C[C@@H]1CCCCO[C@@H](CN(C)C(=O)Nc2ccc(C(F)(F)F)cc2)[C@@H](C)CN([C@H](C)CO)C(=O)c2cc(NC(=O)Cc3ccccc3)ccc2O1`, the cytotoxicity call was “inactive”.

Take `O=C(N/N=C/[C@H](O)[C@@H](O)[C@H](O)[C@H](O)CO[C@H]1O[C@H](CO)[C@H](O)[C@H](O)[C@H]1O)c1ccccn1`: the cytotoxicity call is “inactive”.

For the compound `C[C@@H]1CN([C@@H](C)CO)C(=O)Cc2cc(NC(=O)Nc3ccccc3)ccc2O[C@@H]1CN(C)C(=O)Nc1ccc(C(F)(F)F)cc1`, the cytotoxicity call is “inactive”.

On to `C=CCOC(=O)[C@H]1[C@@H]2C(=O)O[C@@H](c3ccccc3)[C@@H](c3ccccc3)N2[C@@H](c2ccc(OCCOC(=O)[C@@H]3C[C@@H]4C(=O)N[C@@H](CCCCNC(C)=O)C(=O)N4[C@@H]3c3ccc(O)cc3)cc2)[C@]12C(=O)Nc1ccccc12`, for which the cytotoxicity call was “inactive”.

Consider `O=C(CN1CCOCC1)NCC[C@H]1CC[C@@H](NC(=O)Nc2ccccc2)[C@H](CO)O1`, for which the cytotoxicity call is “inactive”.

For the compound `C[C@H]1CN([C@@H](C)CO)C(=O)c2cccc(NC(=O)C3CCOCC3)c2O[C@H]1CN(C)Cc1ccccc1`, the cytotoxicity call is “inactive”.

On to `COc1ccc([Si](C)(C)[C@H]2[C@H](CC(=O)N3Cc4ccccc4C[C@H]3CO)O[C@@]3(C(=O)N(Cc4cccc(I)c4)c4ccccc43)[C@@H]2C)cc1`, for which the cytotoxicity call was “inactive”.

For the compound `COCC#Cc1ccc2c(c1)O[C@@H](CN(C)C(=O)C1CCOCC1)[C@H](C)CN([C@H](C)CO)S2(=O)=O`, the cytotoxicity call was “inactive”.

In the case of `CC(C)C[N+]1(C)Cc2ccccc2C1`, the cytotoxicity call is “inactive”.

In the case of `C[C@@H]1O[C@@H](O[C@H]2[C@H](O[C@H]3[C@H](O)[C@@H](C(=O)O)O[C@@H](O[C@H]4CC[C@]5(C)[C@H]6CC[C@]78OC[C@@]9(CCC(C)(C)C[C@@H]97)[C@H](O)C[C@@]8(C)[C@]6(C)CC[C@H]5C4(C)C)[C@@H]3OC3O[C@H](CO)[C@@H](O)[C@H](O)[C@H]3O)O[C@H](CO)[C@H](O)[C@@H]2O)[C@H](O)[C@H](O)[C@H]1O` (stereo not given in full), the cytotoxicity call is “active”.

Turning to `CO[C@H]1CN(C)C(=O)c2cc(NC(=O)c3ccc(F)cc3)ccc2OC[C@@H](C)N(C(=O)CN(C)C)C[C@@H]1C`, the cytotoxicity call was “inactive”.

In the case of `C[C@@H]1CN([C@H](C)CO)C(=O)Cc2cc(NS(C)(=O)=O)ccc2O[C@@H]1CN(C)C(=O)Nc1ccc(F)cc1`, the cytotoxicity call is “inactive”.

As for `O=C(NO)c1cccc(C(=O)N/N=C/c2cc(I)cc(I)c2O)c1`, the cytotoxicity call was “inactive”.

`CCCN1C[C@H](C(=O)O)CCC1=O`: the cytotoxicity call was “inactive”.

Regarding `CCOC(=O)N(C)C[C@H]1OCc2cn(nn2)CCCC(=O)N([C@@H](C)CO)C[C@@H]1C`, the cytotoxicity call was “inactive”.

As to `C[C@H]1CCCCO[C@H](CN(C)C(=O)C2CCCCC2)[C@@H](C)CN([C@@H](C)CO)C(=O)c2cc(NS(=O)(=O)c3cccs3)ccc2O1`, the cytotoxicity call is “inactive”.

On to `C[C@@H]1CCCCO[C@@H](CN(C)Cc2ccc(C(=O)O)cc2)[C@H](C)CN([C@H](C)CO)C(=O)c2cc(NC(=O)NC3CCCCC3)ccc2O1`, for which the cytotoxicity call was “inactive”.

With `Cc1cc(Oc2ccnc3cc(Cl)ccc23)ccc1Cl`, the cytotoxicity call is “inactive”.

Turning to `C[C@H](CO)N1C[C@H](C)[C@H](CN(C)S(=O)(=O)c2ccc(-n3cccn3)cc2)OCc2cn(nn2)CCCC1=O`, the cytotoxicity call is “inactive”.

On to `C[C@@H]1CN([C@H](C)CO)C(=O)c2cccc(NS(=O)(=O)c3ccc(F)cc3)c2O[C@@H]1CN(C)C(=O)Nc1cccc2ccccc12`, for which the cytotoxicity call is “inactive”.

In the case of `COc1ccc(COC[C@@]23Oc4ccccc4[C@@H](NC(=S)N2C)[C@@H]3CO[Si](C)(C)C(C)(C)C)cc1`, the cytotoxicity call was “inactive”.

In the case of `COCCOC(=O)C1=C(C)NC(C)=C(C(=O)OCC=Cc2ccccc2)C1c1cccc([N+](=O)[O-])c1` (stereo not given), the cytotoxicity call is “inactive”.

Regarding `CC[C@@H](C)[C@H]1O[C@@]2(CC[C@@H]1C)C[C@H]1C[C@@H](CC=C(C)[C@@H](O[C@H]3C[C@@H](OC)[C@@H](O[C@H]4C[C@@H](OC)[C@@H](O)[C@@H](C)O4)[C@@H](C)O3)[C@@H](C)C=CC=C3CO[C@H]4[C@@H](O)C(C)=C[C@@H](C(=O)O1)[C@]34O)O2.CO[C@H]1C[C@@H](O[C@@H]2[C@@H](OC)C[C@@H](O[C@@H]3C(C)=CC[C@@H]4C[C@@H](C[C@@]5(CC[C@@H](C)[C@H](C(C)C)O5)O4)OC(=O)[C@@H]4C=C(C)[C@H](O)[C@@H]5OCC(=CC=C[C@@H]3C)[C@@]45O)O[C@@H]2C)O[C@@H](C)[C@@H]1O`, the cytotoxicity call is “active”.

Consider `COc1ccc(S(=O)(=O)N(C)C[C@@H]2OCCCC[C@@H](C)Oc3ccc(NC(=O)Nc4ccccc4)cc3C(=O)N([C@H](C)CO)C[C@H]2C)cc1`, for which the cytotoxicity call was “inactive”.

Turning to `COc1ccc(CN(C)C[C@@H]2OCCCC[C@@H](C)Oc3ccc(NC(=O)Nc4ccc(C(F)(F)F)cc4)cc3C(=O)N([C@H](C)CO)C[C@@H]2C)cc1`, the cytotoxicity call is “active”.

With `COc1ccccc1CNC(=O)C[C@@H]1C[C@H]2c3cc(NC(=O)c4ccc5c(c4)OCO5)ccc3O[C@H]2[C@H](CO)O1`, the cytotoxicity call was “active”.

Turning to `C[C@H]1CN([C@@H](C)CO)C(=O)c2cc(NC(=O)Cc3cn(C)c4ccccc34)ccc2O[C@@H]1CN(C)Cc1ccc(C(=O)Nc2ccccc2N)cc1`, the cytotoxicity call was “active”.

`COc1ccc(CN(C)C[C@@H]2OCCCC[C@H](C)Oc3ccc(NC(=O)c4ccccc4)cc3C(=O)N([C@H](C)CO)C[C@H]2C)cc1`: the cytotoxicity call is “inactive”.

Consider `C/C(=C\CC[C@@H](C)[C@H]1C[C@@H](O)[C@@]2(C)[C@H]3CC[C@H]4C(C)(C)[C@@H](O[C@@H]5O[C@@H](CO[C@H]6OC[C@@H](O)[C@@H](O)[C@@H]6O)[C@@H](O)[C@@H](O)[C@@H]5O)CC[C@@]45C[C@@]35C[C@@H](O)[C@]12C)C(=O)O[C@H]1O[C@@H](CO)[C@@H](O)[C@@H](O)[C@@H]1O`, for which the cytotoxicity call is “inactive”.

Consider `C[C@H](CO)N1C[C@H](C)[C@H](CN(C)C(=O)Nc2ccc3c(c2)OCO3)Oc2ccc(NC(=O)Nc3ccc(C(F)(F)F)cc3)cc2CC1=O`, for which the cytotoxicity call is “inactive”.

Take `NCC[C@@H]1CC[C@@H](NC(=O)C2CCCCC2)[C@@H](CO)O1`: the cytotoxicity call is “inactive”.

Take `COc1ccc2c3c([nH]c2c1)[C@@H](CO)N(Cc1ccc(cc1)Cl)C[C@]13CN(CCc2ccccc2)C1`: the cytotoxicity call was “active”.

Regarding `C[C@@H]1CN([C@@H](C)CO)C(=O)c2cc(C#CC(C)(C)O)cnc2O[C@H]1CN(C)C(=O)CN(C)C`, the cytotoxicity call is “inactive”.

As for `CCNC(=O)C[C@H]1CC[C@H](NC(=O)C2CCOCC2)[C@@H](CO)O1`, the cytotoxicity call was “inactive”.

For `C[C@H]1CCCCO[C@@H](CN(C)C(=O)NC2CCCCC2)[C@@H](C)CN([C@@H](C)CO)C(=O)c2cc(NC(=O)Nc3ccc(F)cc3)ccc2O1`, the cytotoxicity call was “inactive”.

(Values after the antibiotic and cytotoxicity screens of Wong et al. (2023).)
